Screening results as filed in PubChem BioAssay.
In the library only some 1.3% were active in any assay of this set; here they are far more common.
GC-B act: human GC-B receptor activators, primary screen, HEK293 GC-B cells, cGMP TR-FRET, EC30 CNP; Atrial natriuretic peptide receptor 2 (Homo sapiens), P20594; 0% at EC30 CNP, 100% saturating CNP; actives 0.11% (n = 370,000); activation, % at 10 µM; AID 1920062, 2024;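 active = activation at 10 µM reaching about 35% in either raw or pattern-adjusted values, limit read from the data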
Target sequence (P20594 whole entry, looked up): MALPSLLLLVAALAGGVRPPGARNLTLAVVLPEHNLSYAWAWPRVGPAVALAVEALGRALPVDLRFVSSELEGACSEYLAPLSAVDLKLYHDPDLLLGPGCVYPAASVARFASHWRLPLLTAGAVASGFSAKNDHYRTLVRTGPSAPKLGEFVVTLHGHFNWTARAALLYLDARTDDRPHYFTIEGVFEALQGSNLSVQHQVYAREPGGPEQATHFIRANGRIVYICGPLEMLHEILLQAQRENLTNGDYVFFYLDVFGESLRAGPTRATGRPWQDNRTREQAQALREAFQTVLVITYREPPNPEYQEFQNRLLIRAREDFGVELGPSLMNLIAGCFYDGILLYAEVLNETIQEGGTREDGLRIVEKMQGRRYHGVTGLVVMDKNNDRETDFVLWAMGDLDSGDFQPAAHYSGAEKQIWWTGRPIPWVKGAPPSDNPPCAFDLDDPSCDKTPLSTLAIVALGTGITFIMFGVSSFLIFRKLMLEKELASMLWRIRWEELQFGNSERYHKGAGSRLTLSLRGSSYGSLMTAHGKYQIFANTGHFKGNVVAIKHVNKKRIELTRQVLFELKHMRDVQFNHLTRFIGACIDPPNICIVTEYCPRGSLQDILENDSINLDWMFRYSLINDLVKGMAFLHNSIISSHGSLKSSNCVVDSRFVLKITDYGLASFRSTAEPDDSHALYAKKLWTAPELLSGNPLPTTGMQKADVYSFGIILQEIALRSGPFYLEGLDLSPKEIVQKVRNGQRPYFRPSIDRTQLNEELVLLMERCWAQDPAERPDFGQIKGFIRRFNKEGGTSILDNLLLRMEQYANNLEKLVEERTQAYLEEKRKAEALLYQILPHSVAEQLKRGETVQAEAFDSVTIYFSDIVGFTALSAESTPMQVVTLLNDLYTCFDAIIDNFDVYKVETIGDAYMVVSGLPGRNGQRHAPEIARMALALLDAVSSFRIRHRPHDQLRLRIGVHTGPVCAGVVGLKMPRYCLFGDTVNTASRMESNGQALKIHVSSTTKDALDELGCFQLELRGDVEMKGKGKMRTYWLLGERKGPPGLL
ADAM17 inh: ADAM17 inhibitors, primary screen, biochemical, QFRET | actives 0.83% (n = 370,000) | inhibition, % at 6.95 µM | Disintegrin and metalloproteinase domain-containing protein 17 (Homo sapiens), P78536 | recombinant ADAM17, EDANS/DABCYL FRET peptide cleavage;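 active = inhibition above the mean of compounds lying between control limits plus 3 SD, set per campaign, cut at about 8.5% in these data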;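 also: 0% = DMSO-only wells as the low control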
ADAM10 inh: human ADAM10 inhibitors, primary screen, biochemical, QFRET, HTS | Disintegrin and metalloproteinase domain-containing protein 10 (Homo sapiens), O14672 | AID 720582, 2013 | actives 0.62% (n = 370,000) | recombinant ADAM10, EDANS/DABCYL FRET peptide cleavage, 3 h | inhibition, % at 7 µM;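 active = inhibition above a per-campaign cutoff equal to the mean of compounds falling between control-based bounds plus 3 SD, cut at about 20% in these data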;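 also: 0% = DMSO wells while the 100% control is not disclosed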
NPR1 activator: GC-A stimulated cGMP production enhancers – HEK293 GC-A cells, cGMP TR-FRET, EC30 ANP, primary screen; Atrial natriuretic peptide receptor 1 (Homo sapiens), P16066; 0% at EC30 ANP, 100% saturating ANP; activation, % at 10 µM; actives 0.14% (n = 370,000); AID 1671463, 2021; in the data active = activation above about 40%
ADAM10 counter: ADAM10 inhibitors, counter-screen for ADAM17 exosite inhibitor project, biochemical, FRET, human ADAM10. recombinant ADAM10, EDANS/DABCYL FRET peptide cleavage, 3 h. inhibition, % at 6.95 µM. AID 743256, 2014. actives 47% (n = 2,900). shares compounds with ADAM17 inh;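 active = mean inhibition over the triplicate runs exceeds the activity threshold set in the earlier primary screen, cut at about 20% in these data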;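 also: 0% = DMSO wells and 100% = marimastat wells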
ADAM17 confirm: ADAM17 inhibitors, hit retest, confirmation, biochemical, QFRET peptide cleavage | shares compounds with ADAM17 inh | recombinant ADAM17, EDANS/DABCYL QFRET peptide cleavage | inhibition, % at 6.95 µM | actives 65% (n = 2,900) | AID 743257, 2014;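 active = mean inhibition across replicates above the hit cutoff set in the primary screen, cut at about 8.5% in these data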;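 also: 0% = DMSO wells and 100% = marimastat wells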
* hit, by the source's call; x = no result shown.

SMILES | GC-B act | ADAM17 inh | ADAM10 inh | NPR1 activator | ADAM10 counter | ADAM17 confirm
Cc1cc(C)cc(C(=O)NCC(=O)OCC(=O)N2CCN(S(=O)(=O)c3ccc4ccccc4c3)CC2)c1 | -2 | 10* | 15 | -3 | 26* | 12*
O=C(NCc1ccc2c(c1)OCO2)c1ccccc1Cl | 2 | -3 | 2 | 1 | x | x
NC(=O)CSc1nnc(-c2ccco2)n1-c1ccccc1 | 2 | 0 | 8 | 0 | x | x
Cc1cccc(/C(N)=N/OC(=O)N2CCOCC2)c1 | -2 | 13* | 2 | 1 | 14 | 12*
OCCn1c(CSc2nnc(-c3ccco3)n2-c2ccccc2)nc2ccc(Cl)cc21 | -23 | 11* | -11 | -19 | -16 | -3
CCOC(=O)c1c(NC(=O)CSc2c[nH]c3ccccc23)sc2c1CCCC2 | -6 | 9.7* | 9 | -5 | 24* | 17*
Cc1ccc(S(=O)(=O)NC(=S)c2ccccc2)cc1 | 2 | -1 | 1 | 1 | x | x
Cc1cccc(C(O)c2ncc(-c3ccccc3F)[nH]2)c1C (centres undefined) | -2 | -4 | -3 | -1 | x | x
CCN1C(=O)N[C@@H](c2cccs2)C(C(=O)OC)=C1C | -4 | -3 | -10 | -1 | x | x
COc1ccc(C2CC(=O)N(C)c3ccccc3S2)cc1 (centres undefined) | -7 | -1 | -2 | 4 | x | x
OCCCn1c(C2CCCN2c2nc(-c3ccc(F)cc3)cs2)nc2cc(C(F)(F)F)ccc21 (centres undefined) | -11 | 5 | 12 | -7 | x | x
CCS(=O)(=O)N1CCN(Cc2ccccc2OC)CC1 | -1 | 10* | 5 | 1 | -6 | -3
O=C(CCCC(=O)OCC(=O)c1cccs1)Nc1ccc(Oc2ccccc2)cc1 | -1 | 8.9* | 9 | 13 | 10 | 5
O=C(c1cc(COc2cccc(C(F)(F)F)c2)on1)N1CCC(c2ccncc2)CC1 | -3 | 3 | -1 | -1 | x | x
CCOc1ccc(S(=O)(=O)n2c(C)nc3ccccc32)cc1 | 2 | 3 | 8 | 2 | x | x
CCCCN(C(=O)C1CC(=O)N(c2ccc(C)cc2)C1)c1c(N)n(CCC)c(=O)[nH]c1=O (centres undefined) | 5 | 11* | -1 | 0 | -5 | -2
COc1ccc(/C=C/C2=CCN(Cc3ccc(OC)cc3)CC2)cc1 | -4 | 1 | 2 | -3 | x | x
O=[N+]([O-])c1cc(-n2cnnn2)ccc1N1CCC(Cc2ccccc2)CC1 | -1 | 12* | 26* | -5 | 13 | 9.2*
O=C(COc1ccc(Cl)cc1Cl)NCCCCc1ccccc1 | 2 | 18* | 17 | -2 | 31* | 13*
O=C(/C=C/c1ccccc1Cl)Nc1ccccc1 | -2 | 2 | 13 | -3 | x | x
Cc1ccc(S(=O)(=O)CNC(=S)c2cccc(Cl)c2)cc1 | 2 | 11* | 19 | -2 | 48* | 26*
C#CCN(C(=O)c1cc(COc2ccc(C)c(C)c2)on1)C1CCCCC1 | 6 | 2 | 9 | 1 | x | x
O=C(CSc1nnc(COc2cccc3ccccc23)o1)N1c2ccccc2CCc2ccccc21 | -6 | 8.9* | 9 | -9 | 12 | 8
O=C(Nc1ccccc1)C1CCCCN1S(=O)(=O)c1ccccc1 (centres undefined) | -4 | -4 | 2 | -2 | x | x
CC(=O)NNC(=O)CC(=O)Nc1nc(C23CC4CC(CC(C4)C2)C3)cs1 | -2 | 8.9* | 4 | 7 | -12 | 0
SMILES | GC-B act | ADAM17 inh | ADAM10 inh | NPR1 activator | ADAM10 counter | ADAM17 confirm
CCOc1ccc(S(=O)(=O)Nc2ccc3c(c2)OCO3)cc1 | -3 | -2 | 0 | 6 | x | x
Cc1cc(CNC[C@H]2O[C@@H](n3ccc(N)nc3=O)[C@H](O)[C@@H]2O)no1 | 2 | -1 | -16 | 4 | x | x
COc1ccc(CNC(=O)C[C@@H]2C[C@H]3c4cc(NC(=O)NC5CCCC5)ccc4O[C@H]3[C@H](CO)O2)cc1 | 6 | 9.1* | 6 | 1 | 0 | 3
Cc1ccc(-c2ccc(/C=N/NC(=S)Nc3ccccc3)o2)cc1[N+](=O)[O-] | 2 | 14* | 14 | 2 | 24* | 17*
O=C1NC(Cc2ccccc2)c2nc3ccc(Cl)cc3c(=O)n2-c2cc3ccccc3cc21 (centres undefined) | 10 | 0 | -1 | -1 | x | x
O=C(Nc1cccc(C(=O)N2CCCc3ccccc32)c1)c1ccccc1 | -1 | 3 | 5 | -6 | x | x
c1ccc(-n2c(SCc3cccc4ccccc34)nnc2-c2ccccn2)cc1 | -12 | 9.2* | 3 | -8 | 14 | 12*
CCn1c(CNC(=O)COc2ccc(C(C)C)cc2)nnc1SCC(=O)Nc1ccc(F)cc1 | 1 | 4 | 3 | -2 | x | x
COCCCn1cc(CN2CC(N3CCN(C)CC3)CS2(=O)=O)nn1 (centres undefined) | 4 | -8 | -5 | 4 | x | x
Cc1ccc2nc(-c3ccncc3)c(Nc3ccccc3)n2c1 | -9 | -5 | -25 | -14 | x | x
C=CC[C@H]1c2ccccc2[C@H]2N3N=Cc4ccccc4[C@H]3[C@H](CCc3ccccc3)C(=O)N2N1C(=O)c1ccccc1 | 4 | 11* | 15 | -4 | 5 | 8
COc1ccc(CCNC(=O)C(=O)NCc2cccs2)cc1OC | 2 | -4 | 1 | 4 | x | x
COC(=O)C1=C(C)N(Cc2cccc(C(F)(F)F)c2)C(=NCc2ccc(C(F)(F)F)cc2)NC1c1ccc(C(F)(F)F)cc1 (centres undefined) | 2 | 5 | 10 | -7 | x | x
